The results in this text go back to PubChem BioAssay (NCATS).

Inconclusive results are not listed. A number with no mark means an inactive call. The source made the active and inactive calls. Unless noted, calls come from the whole dose curve; as a rule, active = well fitted curve in the direction sought with a large enough effect; inconclusive = small, poorly fitted or top-dose-only effect, or another doubt; inactive = no such curve, though single readings can be large; an effect the other way counts as inactive or inconclusive.

Assay [1] has as its target ATP-dependent 6-phosphofructokinase (Trypanosoma brucei brucei) (UniProt O15648). Kind of assay: qHTS Assay to Find Inhibitors of T. brucei phosphofructokinase: hit validation (AID 492961).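 Note: luminescence reports ADP formed as PFK phosphorylates fructose-6-phosphate with ATP; % is set by controls: 0 for no effect and ±100 for the full control effect.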 A digest of the protocol:
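Measures ADP output of PFK (1.25 nM) at 0.1 mM ATP, 0.5 mM F6P, pH 8.0 TEA buffer with 5 mM MgCl2. No-enzyme wells define full inhibition; uninhibited enzyme wells define zero.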
A general note: In qHTS, concentration-response curves come from the screen itself.

In assay [2] the target is Luciferin 4-monooxygenase (Photinus pyralis) (UniProt P08659). The assay can be described thus: Biochemical firefly luciferase enzyme assay for NPC (AID 624030). Note: nearly all actives have a fitted effect of over 70% in size. Note: potency is the fitted concentration of half-maximal effect. A digest of the protocol: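 Direct inhibition of firefly luciferase enzyme (10 nM final, 50 mM Tris Acetate) assessed by luminescence within 5 minutes. Percent activity scaled between DMSO and PTC124 positive control, with concentration-effect curves classified by fit quality and response.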
Sequence of Luciferin 4-monooxygenase (Photinus pyralis) (P08659 whole entry, looked up): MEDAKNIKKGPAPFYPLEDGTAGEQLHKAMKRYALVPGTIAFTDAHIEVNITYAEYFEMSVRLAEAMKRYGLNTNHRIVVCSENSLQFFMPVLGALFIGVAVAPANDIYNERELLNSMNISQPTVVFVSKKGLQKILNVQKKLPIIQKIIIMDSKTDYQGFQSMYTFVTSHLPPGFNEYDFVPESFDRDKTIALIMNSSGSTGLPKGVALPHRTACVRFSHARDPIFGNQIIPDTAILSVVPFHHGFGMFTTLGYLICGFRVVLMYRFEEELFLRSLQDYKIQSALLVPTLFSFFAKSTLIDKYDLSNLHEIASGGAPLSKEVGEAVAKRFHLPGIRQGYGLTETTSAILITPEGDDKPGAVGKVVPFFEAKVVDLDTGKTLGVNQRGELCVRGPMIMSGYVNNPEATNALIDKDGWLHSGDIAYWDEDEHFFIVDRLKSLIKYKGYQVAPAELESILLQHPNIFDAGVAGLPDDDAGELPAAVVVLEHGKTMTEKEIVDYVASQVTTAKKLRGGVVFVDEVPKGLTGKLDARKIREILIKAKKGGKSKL

Assay [3] in a line: S16 Schwann cell PMP22 intronic element beta-lactamase assay (AID 624044; calls by dose curve;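 note: 0% = DMSO and -100% = potassium clavulanate positive control; nearly all actives have a fitted effect of over 15% in size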). The note with it: S16 rat Schwann cells, PMP22 element beta-lactamase FRET, 24 h; ratio activity, negative = inhibition: at 38.3 µM (top of the series). A digest of the protocol: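 Rat S16 Schwann cells with beta-Lac driven by a PMP22 intronic element, compound-treated 24 h at 37 °C. LiveBLAzer FRET B/G read: 460 nm normalized to potassium clavulanate vs DMSO; 535 nm FRET as viability; concentration-effect curves classified.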

The nature of assay [4]: qHTS profiling for inhibitors of Plasmodium falciparum proliferation (AID 504749).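 For activity, negative = inhibition: 0% = DMSO vehicle and full inhibition = artemisinin control.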 Note: nearly all actives have a fitted effect of over 60% in size. Note: potency is the fitted concentration of half-maximal effect. The note with it: P. falciparum in erythrocytes, SYBR Green DNA, 72 h, at 28.7 µM (top of the series). A digest of the protocol:
(§1)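 Infected RBCs, 0.3% parasitemia/2.5% Hct final; cpd 72 h, 37 C, 5% CO2; lysis buffer with saponin/triton/SYBR Green I, o/n RT dark; FI 485/535; norm. to artemisinin (0.29 uM) and DMSO.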

A further assay relates to CP185. Described as above. The note with it: P. falciparum in erythrocytes, SYBR Green DNA, 72 h; series mostly up to 28.7 µM. In a few lines: as §1
The next assay has as its system CP192. Described as above. The note with it: P. falciparum in erythrocytes, SYBR Green DNA, 72 h; series mostly up to 28.7 µM. In a few lines:
as §1

The subject of the next assay is CP211. The description is as above. The note with it: P. falciparum in erythrocytes, SYBR Green DNA, 72 h; series mostly up to 28.7 µM. In a few lines: as §1
The test system of a further assay is CP238. The description is as above. Particulars: P. falciparum in erythrocytes, SYBR Green DNA, 72 h; series mostly up to 28.7 µM. A digest of the protocol: as §1
The next assay concerns CP262. The description is as above. The note with it: P. falciparum in erythrocytes, SYBR Green DNA, 72 h; series mostly up to 28.7 µM. In a few lines: as §1
The subject of the next assay is CP269. The assay is described as above. Particulars: P. falciparum in erythrocytes, SYBR Green DNA, 72 h; series mostly up to 28.7 µM. In a few lines: as §1
A further assay relates to CP305. Described as above. The note with it: P. falciparum in erythrocytes, SYBR Green DNA, 72 h; series mostly up to 28.7 µM. In a few lines:
as §1

Another assay has as its system CP315. The description is as above. The note with it: P. falciparum in erythrocytes, SYBR Green DNA, 72 h; series mostly up to 28.7 µM. A digest of the protocol:
as §1

The test system of the next assay is CP325. The assay is described as above. Particulars: P. falciparum in erythrocytes, SYBR Green DNA, 72 h; series mostly up to 28.7 µM. In a few lines: as §1
The test system of another assay is FAB9. The assay is described as above. The note with it: P. falciparum in erythrocytes, SYBR Green DNA, 72 h; series mostly up to 28.7 µM. In a few lines: as §1
The test system of another assay is HB3. Described as above. The note with it: P. falciparum in erythrocytes, SYBR Green DNA, 72 h; series mostly up to 28.7 µM. A digest of the protocol:
as §1

Another assay has as its system JCK. The assay is described as above. The note with it: P. falciparum in erythrocytes, SYBR Green DNA, 72 h; series mostly up to 28.7 µM. In a few lines: as §1
For the next assay, the system named is N140. The assay is described as above. Particulars: P. falciparum in erythrocytes, SYBR Green DNA, 72 h; series mostly up to 28.7 µM. In a few lines: as §1
A further assay deals with PC49. Described as above. Particulars: P. falciparum in erythrocytes, SYBR Green DNA, 72 h; series mostly up to 28.7 µM. In a few lines:
as §1

The test system of a further assay is Dd2. The description is as above. The note with it: P. falciparum in erythrocytes, SYBR Green DNA, 72 h; series mostly up to 28.7 µM. A digest of the protocol:
as §1

A further assay deals with CP286. The assay is described as above. Particulars: P. falciparum in erythrocytes, SYBR Green DNA, 72 h; series mostly up to 28.7 µM. In a few lines: as §1

Sequence of ATP-dependent 6-phosphofructokinase (Trypanosoma brucei brucei) (O15648 whole entry, looked up): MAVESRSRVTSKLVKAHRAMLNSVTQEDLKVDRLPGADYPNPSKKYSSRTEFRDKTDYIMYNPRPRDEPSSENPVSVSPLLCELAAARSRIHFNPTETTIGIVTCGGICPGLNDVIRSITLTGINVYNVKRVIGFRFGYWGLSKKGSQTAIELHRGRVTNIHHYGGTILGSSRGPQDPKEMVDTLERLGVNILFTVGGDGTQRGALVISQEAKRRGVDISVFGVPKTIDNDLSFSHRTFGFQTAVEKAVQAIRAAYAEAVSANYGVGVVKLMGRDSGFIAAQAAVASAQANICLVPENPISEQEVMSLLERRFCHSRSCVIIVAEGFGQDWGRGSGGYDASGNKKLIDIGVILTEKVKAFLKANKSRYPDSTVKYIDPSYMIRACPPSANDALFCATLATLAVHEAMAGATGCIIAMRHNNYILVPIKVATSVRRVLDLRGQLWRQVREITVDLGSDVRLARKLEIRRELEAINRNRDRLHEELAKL

For the molecule `C[C@]12CC[C@@H]3c4ccc(O)cc4CC[C@H]3[C@@H]1CCC2OC(=O)CCC1CCCC1` (stereo partly specified), the Potency result (in [1]; in [2]; in assay [3]; in the assay with CP185; in the assay with CP192; in the assay with CP211) was “inactive” in each case. In addition, the Potency entry with CP238, with CP262, in the assay with CP269, in the assay with CP305, in the assay with CP315 and with CP325 was “inactive” in each case. In addition, the Potency result in the assay with FAB9, in the assay with HB3, with JCK, in the assay with N140 and with PC49 was “inactive” throughout. Also, the figures for the activity, negative = inhibition in [4] (parasite line A) and in [4] (parasite line B) were -2.55% and -17%, respectively.

With `CC1=C(C/C=C(\C)CCCC(C)CCCC(C)CCCC(C)C)C(=O)c2ccccc2C1=O` (stereo unspecified), the Potency result (in [1]; in assay [2]; in assay [3]; in the assay with CP185; with CP192; in the assay on CP211) was “inactive” each time. Further, the Potency entry in the assay with CP238, with CP262, in the assay on CP269, in the assay with CP305, with CP315 and in the assay on CP325 was “inactive” throughout. For the same molecule, the Potency entry in the assay with FAB9, in the assay on JCK and in the assay on PC49 was “inactive” throughout. Further, the activity, negative = inhibition in [4] (parasite line A) is -26.3%. Moreover, the Potency is 8.91 µM (active) in the assay on Dd2 and 11.2 µM (active) in the assay with HB3.

`Cc1c(C)c2c(c(C)c1O)CCC(C)(CCCC(C)CCCC(C)CCCC(C)C)O2` (stereo unspecified): the Potency result (in [1]; in [2]; in [3]; in the assay on CP185; in the assay with CP192; in the assay with CP211) was “inactive” in each case. For the same molecule, the Potency result in the assay on CP238, in the assay on CP262, with CP269, with CP286, in the assay with CP305 and in the assay with CP315 was “inactive” throughout. Moreover, the Potency entry in the assay with CP325, in the assay on FAB9, in the assay on HB3, in the assay on JCK, in the assay on N140 and in the assay with PC49 was “inactive” throughout. In addition, the results for the activity, negative = inhibition in assay [4] (parasite line A) and in assay [4] (parasite line B) were 15.7% and 8.58%, respectively.

`CC(C)(C)NC[C@H](O)CSc1nc(-c2ccc(C(N)=O)s2)cs1`: the Potency result (in [1]; in [2]; in assay [3]; in the assay with CP185; with CP192; in the assay with CP211) was “inactive” in each case. Moreover, the Potency result in the assay with CP238, in the assay with CP262, with CP269, in the assay with CP286, in the assay on CP305 and in the assay on CP315 was “inactive” each time. Moreover, the Potency entry in the assay on CP325, with Dd2, with FAB9, in the assay with HB3, in the assay with JCK and in the assay on N140 was “inactive” throughout. Moreover, the Potency result in the assay with PC49 was “inactive”. Also, the activity, negative = inhibition in assay [4] (parasite line A) is -8.78%; in assay [4] (parasite line B), -3.22%.

Consider `CC1CN(c2c(F)c(N)c3c(=O)c(C(=O)O)cn(C4CC4)c3c2F)CC(C)N1` (stereo unspecified), for which the Potency result (in assay [1]; in assay [2]; in [3]; in the assay with CP185; in the assay with CP192; in the assay with CP211) was “inactive” throughout. The Potency result in the assay on CP238, with CP262, in the assay with CP269, in the assay on CP286, in the assay on CP305 and with CP315 was “inactive” each time. The Potency result in the assay on CP325, in the assay with Dd2, in the assay on FAB9, in the assay with HB3, in the assay on JCK and with N140 was “inactive” each time. In addition, the Potency entry in the assay on PC49 was “inactive”. Also, the activity, negative = inhibition in assay [4] (parasite line A) was -2.02%; in assay [4] (parasite line B), 11%.

Regarding `CC1=C(c2ccc(NN=C(C#N)C#N)cc2)NNC(=O)C1`, the Potency entry (in [1]; in [3]; in the assay on CP185; in the assay with CP192; with CP211; with CP238) was “inactive” throughout. The Potency result in the assay on CP262, with CP269, in the assay on CP286, in the assay on CP305, in the assay with CP315 and with CP325 was “inactive” in each case. Besides, the Potency result in the assay on Dd2, with FAB9, in the assay on HB3, in the assay on JCK, in the assay on N140 and in the assay with PC49 was “inactive” throughout. In addition, the Potency in [2] was 14.4 µM (active). Also, the figures for the activity, negative = inhibition in [4] (parasite line A) and in assay [4] (parasite line B) were -7.66% and 20.7%, respectively.

Turning to `COC(=O)C1C2CC3c4[nH]c5cc(OC)ccc5c4CCN3CC2CC(OC)C1OC` (stereo unspecified), the Potency result (in assay [1]; in assay [2]; in assay [3]; in the assay on CP185; in the assay on CP192; in the assay with CP211) was “inactive” each time. Further, the Potency entry in the assay with CP238, in the assay on CP262, in the assay on CP269, with CP286, with CP305 and with CP315 was “inactive” each time. Further, the Potency result in the assay on CP325, with Dd2, in the assay on FAB9, with HB3, in the assay with JCK and in the assay on N140 was “inactive” throughout. The Potency entry in the assay on PC49 was “inactive”. The values for the activity, negative = inhibition in assay [4] (parasite line A) and in assay [4] (parasite line B) were 2.01% and -6.18%, respectively.
